These compounds were tested on HpdA/P_H16_RS24175 L-tyrosine biosensor (pEH158) (assay: relative induction of RFP reporter vs primary effector (background-corrected); higher = stronger activation of the biosensor). Settings: inducer concentration 5 mM; 6 h; Cupriavidus necator H16; minimal medium + 0.4% gluconate.
Protocol: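 C. necator H16 strains, each carrying one of 21 transcription factor/inducible promoter–mRFP biosensor plasmids, were grown in minimal medium in 96-well plates (robotic platform). Each was exposed to 46 structurally or metabolically related compounds at 5 mM at 30 °C. OD-normalised RFP fluorescence was read 6 h later and expressed as relative induction (%) = 100 × (FL compound − FL uninduced)/(FL primary inducer − FL uninduced); mean of n=4.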
`O=S(=O)(O)CCO` [isethionate] was tested, and the “relative induction of RFP reporter” value was -0.112%.
With `N[C@@H](Cc1c[nH]c2ccccc12)C(=O)O` [L-tryptophan] the “relative induction of RFP reporter” value was 0.00902%.
In the case of `C[C@@H](O)C(=O)O` [D-lactate], the “relative induction of RFP reporter” value is reported as -0.202%.
In the case of `O=C(O)C(O)c1ccccc1` (stereo not given) [mandelic acid], the “relative induction of RFP reporter” value is reported as 0.0552%.
For `O=C(O)CNC(=O)c1ccccc1` [N-benzoylglycine], the “relative induction of RFP reporter” value was -0.186%.
With `NCC(=O)O` [glycine] the “relative induction of RFP reporter” value was -0.0404%.
For `O=C(O)CC(=O)C(=O)O` [oxaloacetate], the “relative induction of RFP reporter” value was -0.115%.
With `O=C(O)[C@@H](O)[C@@H](O)[C@H](O)[C@@H](O)C(=O)O` [glucarate] the “relative induction of RFP reporter” value was -0.0077%.
In the case of `NCCc1ccc(O)c(O)c1` [dopamine], the “relative induction of RFP reporter” value is reported as -0.023%.
With `O=CC(=O)O` [glyoxylate] the “relative induction of RFP reporter” value was -0.0503%.
In the case of `NCC(N)C(=O)O` (stereo not given) [2,3-diaminopropanoate], the “relative induction of RFP reporter” value is reported as 0.123%.
For `Oc1ccc(O)cc1` [hydroquinone], the “relative induction of RFP reporter” value was 0.0801%.
In the case of `C[C@H](N)C(=O)O` [L-alanine], the “relative induction of RFP reporter” value is reported as -0.194%.
`O=C(O)C[C@H](O)C(=O)O` [L-malate] was tested, and the “relative induction of RFP reporter” value was -0.0258%.
In the case of `CC(N)CC(=O)O` (stereo not given) [3-aminobutanoate], the “relative induction of RFP reporter” value is reported as -0.135%.
With `CCCC(=O)O` [butyric acid] the “relative induction of RFP reporter” value was -0.166%.
`O=C(O)CC(CC(=O)O)C(=O)O` [tricarballylate] was tested, and the “relative induction of RFP reporter” value was -0.173%.
`NCC(O)C(=O)O` (stereo not given) [3-amino-2-hydroxypropanoate] was tested, and the “relative induction of RFP reporter” value was -0.0973%.
With `Cn1c(=O)c2c(ncn2C)n(C)c1=O` [caffeine] the “relative induction of RFP reporter” value was 0.103%.
With `Oc1cccc(O)c1` [resorcinol] the “relative induction of RFP reporter” value was -0.0108%.
`C[C@H](O)C(=O)O` [L-lactate] was tested, and the “relative induction of RFP reporter” value was -0.188%.
For `O=C(O)c1ccc(O)cc1` [4-hydroxybenzoate], the “relative induction of RFP reporter” value was -0.0931%.
In the case of `O=c1cc[nH]c(=O)[nH]1` [uracil], the “relative induction of RFP reporter” value is reported as -0.0253%.
In the case of `O=C(O)C1CCCC1` [cyclopentane-1-carboxylate], the “relative induction of RFP reporter” value is reported as 0.108%.
In the case of `Cn1cnc2c1c(=O)[nH]c(=O)n2C` [theobromine], the “relative induction of RFP reporter” value is reported as 0.0337%.
With `O=C(O)C(O)C(=O)O` [tartronic acid] the “relative induction of RFP reporter” value was -0.0907%.
`CC(=O)CCC(=O)O` [levulinic acid] was tested, and the “relative induction of RFP reporter” value was -0.244%.
For `O=C(O)/C=C\C=C/C(=O)O` [cis,cis-muconate], the “relative induction of RFP reporter” value was 0.00769%.
In the case of `O=c1[nH]cnc2nc[nH]c12` [hypoxanthine], the “relative induction of RFP reporter” value is reported as -0.0963%.
For `O=C(O)/C=C/C(=O)O` [fumarate], the “relative induction of RFP reporter” value was -0.0945%.
With `O=C(O)C1=C[C@@H](O)[C@@H](O)[C@H](O)C1` [shikimate] the “relative induction of RFP reporter” value was 0.167%.
For `NCCS(=O)(=O)O` [taurine], the “relative induction of RFP reporter” value was -0.19%.
With `NC(=O)CC[C@H](N)C(=O)O` [L-glutamine] the “relative induction of RFP reporter” value was -0.216%.
`O=C(O)C1=CCCCC1` [cyclohexene-1-carboxylate] was tested, and the “relative induction of RFP reporter” value was 0.0248%.
`CCC(=O)O` [propanoate] was tested, and the “relative induction of RFP reporter” value was -0.0944%.
For `O=C(O)c1c(O)cccc1O` [2,6-dihydroxybenzoate], the “relative induction of RFP reporter” value was 0.0687%.
For `O=C(O)CCC(=O)O` [succinate], the “relative induction of RFP reporter” value was -0.126%.
For `N[C@@H](CC(=O)O)C(=O)O` [L-aspartate], the “relative induction of RFP reporter” value was -0.107%.
`Oc1ccccc1O` [catechol] was tested, and the “relative induction of RFP reporter” value was 0.0942%.
In the case of `O=C(O)c1cc(=O)c2ccccc2[nH]1` [kynurenate], the “relative induction of RFP reporter” value is reported as -0.151%.

Reference: the supplement of paper PMC7057948, “A genome-wide approach for identification and characterisation of metabolite-inducible systems” (Nature Communications, 2020)
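Also: RFP excited at 585 nm with emission read at 620 nm, culture medium blanks subtracted from fluorescence and absorbance prior to normalisation.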
